phage Ecoli inh: E. coli growth loss with phage present. growth absorbance. inhibition, % at 11.9 µM. hit rate 0.26% among 360,000. AID 651602; in the data active means inhibition above about 11%
E coli growth-1: blocks Escherichia coli growth. OD600, 23 h; active compounds read low. OD600 absorbance (test concentration not listed). hit rate 0.21% among 330,000. AID 1053175;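 active means OD600 absorbance below the run mean of sample wells minus 3.6 SD, in any replicate, cut at about 0.56 in these data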
Tat export inh: inhibitors of E. coli Tat protein transport; hit rate 0.036% among 340,000; AID 488895; E. coli MC4100 TorA-mCherry Tat export, fluorescence; inhibition, % at 10 µM;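 active means mean replicate inhibition at least 50% and at least half of replicates individually reaching 50%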;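 further: exported cargo escapes ClpAP degradation while cytoplasmic cargo is degraded and loses fluorescence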
E coli growth-2: counter-screen for AddAB inhibitors: E. coli growth inhibition; E. coli V3065 growth, OD600 absorbance, 18 h; inhibition, % at 11.9 µM; hit rate 0.27% among 330,000; AID 449728;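 active means inhibition above the campaign's mean inhibition across all tested compounds plus 3 SD, cut at about 9.9% in these data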;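 further: uninfected addAB+ strain grown without phage in ampicillin broth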
AddAB inh: less growth of phage-infected E. coli with AddAB; hit rate 0.29% among 330,000; inhibition, % at 11.9 µM; E. coli expressing H. pylori AddAB, absorbance growth; in the data active means inhibition above about 12%
RecBCD conf: growth loss of phage-infected V66 E. coli, RecBCD confirmation screen. AID 651982. E. coli V66 + T4 2- phage, growth OD. shares compounds with phage Ecoli inh. inhibition, % at 11.9 µM. hit rate 45% among 890;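 active means mean inhibition over triplicates exceeding the hit threshold derived in the original primary screen, cut at about 11% in these data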
Ecoli viability: inhibits E. coli viability, flagging RecBCD hits as nonselective; inhibition, % at 11.9 µM; hit rate 29% among 890; absorbance (OD) growth; AID 651983; shares compounds with phage Ecoli inh; in the data active means inhibition above about 20%;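 further: E. coli strain V66 grown with compound alone and no phage infection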
AddAB counter: growth loss of phage-infected AddAB E. coli, RecBCD counter-screen. hit rate 45% among 890. inhibition, % at 11.9 µM. E. coli expressing H. pylori AddAB + T4 phage, OD growth; gene 2 mutant T4, recBCD-deleted host. shares compounds with phage Ecoli inh;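 active means mean inhibition above the solvent-only control wells' mean plus 3 SD, cut at about 22% in these data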;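 further: higher means less bacterial growth from phage killing when AddAB is blocked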
Of the large screens only hits and unclear results are named; the others gave an inactive call (follow-up assays come after a bar, where shown). Hits are enriched below; roughly 0.51% of the tested compounds scored in any of these assays.

O=C(NC1CCC(=O)N(CCC(Sc2ccc(Br)cc2)c2ccccc2)CC1)OCc1ccccc1 (stereo unspecified)	none (no result: phage Ecoli inh, Tat export inh, E coli growth-2, AddAB inh)
O=C(CSc1nc2ccccc2n1Cc1ccccc1)NN=Cc1ccco1	none (no result: phage Ecoli inh, Tat export inh, E coli growth-2, AddAB inh)
CC(C)C(C(=O)N1CCN(C(=O)OC(C)(C)C)CC1)n1cc(-c2cn(C(C)C(=O)N3CCN(C(=O)OC(C)(C)C)CC3)nn2)nn1 (stereo unspecified)	none (no result: phage Ecoli inh, Tat export inh, E coli growth-2, AddAB inh)
CN(C)CCNc1cccc2sc3ccc(O)cc3c(=O)c12	phage Ecoli inh 13.4 (no result: E coli growth-1, Tat export inh, E coli growth-2, AddAB inh) | RecBCD conf inactive | Ecoli viability inactive | AddAB counter inactive
Cc1ccc2ccc(C(Nc3ccccc3)c3ccc(C(C)C)cc3)c(O)c2n1 (stereo unspecified)	none (no result: E coli growth-1, Tat export inh, E coli growth-2, AddAB inh)
CC1CN(C(C)CO)C(=O)c2cc(NS(=O)(=O)c3ccccc3)ccc2OC1CN(C)C(=O)Nc1ccc(C(F)(F)F)cc1 (stereo unspecified)	none (no result: phage Ecoli inh, Tat export inh, E coli growth-2, AddAB inh)
CC(C)N=c1scc(-c2cccs2)n1/N=C/c1ccc(O)c(O)c1O	phage Ecoli inh 16 (no result: E coli growth-1) | RecBCD conf inactive | Ecoli viability inactive | AddAB counter inactive
Nc1ncnc2c1ncn2[C@@H]1O[C@H](CO)[C@@H](O)[C@@H]1O	none (no result: E coli growth-1)
CN(C)c1ccc(-c2cc(O)c3ncccc3c2)cc1	phage Ecoli inh 14, E coli growth-2 11 (no result: E coli growth-1) | RecBCD conf inactive | Ecoli viability inactive | AddAB counter inactive
O=[N+]([O-])c1ccc(O)c2ncccc12	phage Ecoli inh 62, E coli growth-1 0.066, E coli growth-2 67, AddAB inh 64 | RecBCD conf 79 | Ecoli viability 74 | AddAB counter 69
